Data as given in PubChem BioAssay (NCATS).
Inconclusive results are not listed. The source made the active and inactive calls. Calls come from the whole dose curve; as a rule, active = well fitted cell-killing curve with a large enough effect; inconclusive = small, poorly fitted or top-dose-only effect, or effect the other way; inactive = no such curve, though single readings can be large or run the other way.

Tests used:
[1] = Quantitative High-Throughput drug screen in 47 multiple myeloma cell lines against the NCATS MIPE library collection: KMS28PE_JCRB cell viability assay (AID 1918983); conditions: KMS28PE multiple myeloma viability, CellTiter-Glo ATP, 48 h; series mostly up to 45.8 µM; note: nearly all actives have a fitted effect of over 35% in size
Procedure, shortened: (§1)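 Myeloma cells (500/well) treated with MIPE 4.0 compounds for 48 h at 37 °C, 5% CO2. Viability read as ATP via CellTiter-Glo luminescence after 5 min at RT; DMSO-only wells = 100%, media-only = 0% viability.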

[2] = Quantitative High-Throughput drug screen in 47 multiple myeloma cell lines against the NCATS MIPE library collection: L363_DSMZ cell viability assay (AID 1918984); conditions: L363 myeloma viability, CellTiter-Glo ATP luminescence, 48 h; series mostly up to 45.8 µM; note: nearly all actives have a fitted effect of over 40% in size
Procedure, shortened: as §1

[3] = Quantitative High-Throughput drug screen in 47 multiple myeloma cell lines against the NCATS MIPE library collection: OCIMY7_PLB cell viability assay (AID 1918987); conditions: OCI-MY7 myeloma viability, CellTiter-Glo ATP, 48 h; series mostly up to 45.8 µM; note: nearly all actives have a fitted effect of over 65% in size
Procedure, shortened: as §1

[4] = Quantitative High-Throughput drug screen in 47 multiple myeloma cell lines against the NCATS MIPE library collection: OCIMY5_PLB cell viability assay (AID 1918988); conditions: OCI-MY5 myeloma viability, ATP luminescence, 48 h; series mostly up to 45.8 µM; note: nearly all actives have a fitted effect of over 65% in size
Procedure, shortened: as §1

[5] = Quantitative High-Throughput drug screen in 47 multiple myeloma cell lines against the NCATS MIPE library collection: OPM1_PLB cell viability assay (AID 1918989); conditions: CellTiter-Glo, 48 h; series mostly up to 45.8 µM; note: nearly all actives have a fitted effect of over 40% in size
Procedure, shortened: as §1

[6] = Quantitative High-Throughput drug screen in 47 multiple myeloma cell lines against the NCATS MIPE library collection: SKMM1_PLB cell viability assay (AID 1919863); conditions: SKMM1 myeloma viability, CellTiter-Glo ATP, 48 h; viability: active compounds read low; note: nearly all actives have a fitted effect of over 35% in size
Procedure, shortened: as §1

[7] = Quantitative High-Throughput drug screen in 47 multiple myeloma cell lines against the NCATS MIPE library collection: U266_ATCC cell viability assay (AID 1919864); conditions: U266 myeloma viability, CellTiter-Glo ATP luminescence, 48 h; series mostly up to 45.8 µM; note: nearly all actives have a fitted effect of over 35% in size
Procedure, shortened: as §1

[8] = Quantitative High-Throughput drug screen in 47 multiple myeloma cell lines against the NCATS MIPE library collection: XG6_PLB cell viability assay (AID 1919865); conditions: XG6 myeloma viability, CellTiter-Glo ATP luminescence, 48 h; series mostly up to 45.8 µM; note: nearly all actives have a fitted effect of over 40% in size
Procedure, shortened: as §1

[9] = Quantitative High-Throughput drug screen in 47 multiple myeloma cell lines against the NCATS MIPE library collection: VP6_DJ cell viability assay (AID 1919867); conditions: ATP luminescence, 48 h; series mostly up to 45.8 µM; note: nearly all actives have a fitted effect of over 40% in size
Procedure, shortened: as §1

[10] = Quantitative High-Throughput drug screen in 47 multiple myeloma cell lines against the NCATS MIPE library collection: LP1_DSMZ cell viability assay (AID 1918982); conditions: LP1 myeloma viability, CellTiter-Glo ATP luminescence, 48 h; series mostly up to 45.8 µM; note: nearly all actives have a fitted effect of over 35% in size
Procedure, shortened: as §1
Potency is the fitted concentration of half-maximal effect.

CNC(=O)N1N=C(c2ccc(N)cc2)c2cc3c(cc2CC1C)OCO3 (stereo unspecified)
active: Potency [1] 4.69 µM | Potency [2] 5.26 µM | Potency [3] 1.48 µM | Potency [4] 3.72 µM | Potency [5] 4.69 µM | Potency [6] 5.26 µM | Potency [7] 3.72 µM | Potency [8] 7.43 µM | Potency [9] 2.64 µM

C[C@@H]1O[C@@H](O[C@H]2C[C@@H](O)[C@]3(CO)[C@H]4[C@H](O)C[C@]5(C)[C@@H](C6=CC(=O)OC6)CC[C@]5(O)[C@@H]4CC[C@]3(O)C2)[C@H](O)[C@H](O)[C@H]1O
active: Potency [10] 0.0166 µM | Potency [1] 0.0209 µM | Potency [2] 0.0469 µM | Potency [3] 0.0148 µM | Potency [4] 0.0235 µM | Potency [6] 0.059 µM | Potency [7] 0.0209 µM | Potency [8] 0.0187 µM | Potency [9] 0.0166 µM

Cc1cccc(C)c1NC(=O)CN1CCCC1=O
inactive: Potency [10] | Potency [1] | Potency [2] | Potency [3] | Potency [4] | viability [6] 118% | Potency [8]

COC[C@H]1OC(=O)c2coc3c2[C@@]1(C)C1=C(C3=O)C2CCC(=O)[C@@]2(C)C[C@H]1OC(C)=O (stereo partly specified)
active: Potency [1] 6.62 µM | Potency [2] 11.8 µM | Potency [3] 0.743 µM | Potency [4] 14.8 µM | Potency [5] 0.833 µM | Potency [6] 2.96 µM | Potency [7] 20.9 µM | Potency [8] 4.18 µM | Potency [9] 3.72 µM

COc1ccc(C(CN(C)C)C2(O)CCCCC2)cc1 (stereo unspecified)
inactive: Potency [10] | Potency [2] | Potency [5]

Cc1sc2c(c1C)C(c1ccc(Cl)cc1)=N[C@@H](CC(=O)OC(C)(C)C)c1nnc(C)n1-2
active: Potency [10] 1.05 µM | Potency [1] 0.235 µM | Potency [2] 0.132 µM | Potency [4] 0.132 µM | Potency [5] 0.0743 µM | Potency [6] 0.372 µM | Potency [7] 0.148 µM | Potency [8] 7.43 µM | Potency [9] 0.0833 µM

C=C(C)[C@H]1Cc2c(ccc3c2O[C@@H]2COc4cc(OC)c(OC)cc4[C@@H]2C3=O)O1
active: Potency [10] 0.264 µM | Potency [2] 0.148 µM | Potency [3] 1.05 µM | Potency [4] 0.833 µM | Potency [5] 7.43 µM | Potency [7] 0.332 µM | Potency [8] 0.526 µM | Potency [9] 0.166 µM

O=c1[nH]c2ccccc2n1CCCN1CCC(n2c(=O)[nH]c3cc(Cl)ccc32)CC1
inactive: Potency [1] | Potency [5] | viability [6] 125% | Potency [7]
active: Potency [8] 20.9 µM | Potency [9] 13.2 µM

C#CCN(C)[C@H](C)Cc1ccccc1
inactive: Potency [10] | Potency [2] | Potency [5] | Potency [7]
active: Potency [6] 16.6 µM

CNCC(O)c1ccc(O)cc1 (stereo unspecified)
inactive: Potency [10] | Potency [1] | Potency [3] | Potency [5] | Potency [7]

CN(C)[C@@H]1C(=O)C(C(N)=O)=C(O)[C@@]2(O)C(=O)C3=C(O)c4c(O)cccc4[C@@](C)(O)[C@H]3C[C@@H]12
inactive: Potency [2] | Potency [7] | Potency [8]

Cn1c(CCCC(=O)O)nc2cc(N(CCCl)CCCl)ccc21
inactive: Potency [2] | Potency [5] | Potency [9]
active: Potency [1] 7.43 µM | Potency [3] 6.62 µM | Potency [4] 8.33 µM | Potency [8] 14.8 µM

NCC1(CC(=O)O)CCCCC1
inactive: Potency [10] | Potency [1] | Potency [5] | viability [6] 140% | Potency [7]

COc1ccc2c(c1OC)CN1CCc3cc4c(cc3C1C2)OCO4 (stereo unspecified)
active: Potency [2] 5.9 µM | Potency [8] 20.9 µM | Potency [9] 5.9 µM
inactive: Potency [3] | Potency [5] | viability [6] 104%

Cc1cc(SCc2sc(-c3ccc(C(F)(F)F)c(F)c3)nc2C)ccc1OCC(=O)O
active: Potency [10] 16.6 µM | Potency [3] 20.9 µM | Potency [4] 13.2 µM | Potency [5] 20.9 µM | Potency [7] 18.7 µM

CC1=C2C[C@@H]3[C@@H](CC=C4C[C@@H](O)CC[C@@]43C)[C@@H]2CC[C@]12O[C@H]1C[C@H](C)CN[C@H]1[C@H]2C
inactive: Potency [10] | Potency [8]
active: Potency [4] 11.8 µM | Potency [5] 0.0469 µM | Potency [7] 20.9 µM

CN1CCN(C(=O)O[C@H]2c3nccnc3C(=O)N2c2ccc(Cl)cn2)CC1
inactive: Potency [10] | Potency [3] | Potency [5] | Potency [8] | Potency [9]

COC1(CS(=O)c2ccccc2)CCN(CCc2c[nH]c3ccc(F)cc23)CC1 (stereo unspecified)
inactive: Potency [10] | viability [6] 116% | Potency [7]
active: Potency [1] 8.33 µM | Potency [8] 16.6 µM

CC(C)CC(N(C)C)C1(c2ccc(Cl)cc2)CCC1 (stereo unspecified)
inactive: Potency [10] | Potency [2] | Potency [5] | Potency [8]
active: Potency [7] 4.18 µM

O=C(O)C(=O)c1cn(Cc2ccccc2)c2ccc(-c3ccc(OC(F)(F)F)cc3)cc12
inactive: Potency [10] | Potency [5]
active: Potency [1] 3.32 µM | Potency [6] 3.72 µM | Potency [7] 23.5 µM

C[C@@H]1[C@@H](CC(C[C@H]2O[C@@H]3O[C@]4(C)CC[C@@H]5[C@H](C)CC[C@@H]([C@H]2C)[C@@]35OO4)C[S+](=O)([O-])c2ccc(COC(=O)N(C)C)cc2)O[C@@H]2O[C@]3(C)CC[C@H]4[C@H](C)CC[C@@H]1[C@@]24OO3 (stereo partly specified)
active: Potency [1] 0.209 µM | Potency [2] 0.0469 µM | Potency [3] 0.0833 µM | Potency [4] 0.209 µM | Potency [5] 0.372 µM | Potency [6] 0.166 µM | Potency [7] 0.372 µM | Potency [8] 0.264 µM | Potency [9] 0.372 µM

N[C@@H](Cc1ccc(N(CCCl)CCCl)cc1)C(=O)O
active: Potency [10] 16.6 µM | Potency [1] 16.6 µM | Potency [2] 5.26 µM | Potency [3] 0.662 µM | Potency [4] 9.35 µM | Potency [5] 13.2 µM | Potency [6] 26.4 µM | Potency [7] 16.6 µM | Potency [8] 1.18 µM | Potency [9] 11.8 µM

CC(O)(CS(=O)(=O)c1ccc(F)cc1)C(=O)Nc1ccc(C#N)c(C(F)(F)F)c1 (stereo unspecified)
active: Potency [2] 1.48 µM | Potency [3] 0.743 µM | Potency [4] 0.332 µM | Potency [5] 3.32 µM | Potency [7] 0.743 µM | Potency [8] 0.0935 µM | Potency [9] 0.743 µM

Fc1ccc(C(OCCN2CCN(CCCc3ccccc3)CC2)c2ccc(F)cc2)cc1
inactive: Potency [2]
active: Potency [10] 18.7 µM | Potency [1] 23.5 µM | Potency [3] 7.43 µM | Potency [4] 13.2 µM | Potency [5] 16.6 µM | Potency [6] 23.5 µM | Potency [8] 7.43 µM | Potency [9] 9.35 µM

COc1ccc(C(=O)c2c(C)n(CCN3CCOCC3)c3ccccc23)cc1
inactive: Potency [10] | Potency [1] | Potency [5] | Potency [7] | Potency [8] | Potency [9]

O=P1(NCCCl)OCCCN1CCCl (stereo unspecified)
active: Potency [3] 8.33 µM | Potency [4] 18.7 µM | Potency [5] 16.6 µM | Potency [8] 16.6 µM | Potency [9] 6.62 µM

CN(C)CCc1ccc(O)cc1
active: Potency [9] 6.62 µM
inactive: Potency [10] | Potency [1] | Potency [3] | Potency [4] | Potency [5] | viability [6] 107% | Potency [7]

CCCC(C)(COC(N)=O)COC(=O)NC(C)C (stereo unspecified)
inactive: Potency [10] | Potency [1] | Potency [2] | Potency [3] | Potency [4] | Potency [7] | Potency [9]

C[C@@H]1[C@@H](C(=O)C[C@H]2O[C@@H]3O[C@]4(C)CC[C@@H]5[C@H](C)CC[C@@H]([C@H]2C)[C@@]35OO4)O[C@@H]2O[C@]3(C)CC[C@H]4[C@H](C)CC[C@@H]1[C@@]24OO3
active: Potency [1] 0.418 µM | Potency [2] 0.059 µM | Potency [3] 0.0743 µM | Potency [4] 0.332 µM | Potency [5] 0.418 µM | Potency [6] 0.743 µM

CNC(=O)c1ccc(N2C(=S)N(c3ccc(C#N)c(C(F)(F)F)c3)C(=O)C23CCC3)cc1F
inactive: Potency [1]
active: Potency [3] 2.96 µM | Potency [4] 1.32 µM | Potency [7] 8.33 µM | Potency [8] 1.05 µM | Potency [9] 8.33 µM

CN(C)CCN(C)CCc1ccc(Cl)c(Cl)c1
inactive: Potency [1] | Potency [4] | Potency [5] | Potency [8] | Potency [9]

COC[C@@H](NC(C)=O)C(=O)NCc1ccccc1
inactive: Potency [10] | Potency [1] | Potency [2] | Potency [4] | Potency [5] | viability [6] 103% | Potency [8] | Potency [9]

O=C1CC[C@@]2(O)[C@H]3Cc4ccc(O)c5c4[C@@]2(CCN3CC2CC2)[C@H]1O5
active: Potency [5] 7.43 µM
inactive: Potency [10] | Potency [1] | viability [6] 110% | Potency [7] | Potency [8]

Cn1cc(C2=C(c3cn(C4CCN(Cc5ccccn5)CC4)c4ccccc34)C(=O)NC2=O)c2ccccc21
inactive: viability [6] 86.1%
active: Potency [10] 10.5 µM | Potency [2] 0.833 µM | Potency [3] 3.72 µM | Potency [4] 7.43 µM | Potency [5] 16.6 µM | Potency [8] 2.96 µM | Potency [9] 11.8 µM
